# The panel holds about 79,000 compounds, 15% with a hit somewhere; the sample as a whole holds those more often. The source made the active and inactive calls. No stated cut-off is given here; in the data, active means growth inhibition above about 70%; inactive means the rest.
# Test: NCI Yeast Anticancer Drug Screen. Data for the bub3 strain (AID 167)
# Details: S. cerevisiae bub3 mutant strain, at 50.0 µM, stronger effect = higher value
# Outline: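 Mutant yeast screening strain plus compound; vehicle-treated cultures serve as the 0% inhibition reference.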
row,SMILES,growth inhibition
1,COc1ccc2c(c1O)-c1cc(O)cc3c1C(C2)N(CCCl)CC3 (stereo not drawn),-10.3% (inactive)
2,N#CCO,-3.4% (inactive)
3,[Cl][Rh]([Cl])([Cl])[Cl].[NH-]CC[NH-],-9.95% (inactive)
4,O=[N+]([O-])c1ccc(P(=O)(O)O)cc1,2.85% (inactive)
5,C=C1OC(OC)CC(N=[N+]=[N-])C1O (stereo not drawn),2.45% (inactive)
6,O=C(Nc1ccc(S(=O)(=O)F)cc1)/C(=C\c1ccc([N+](=O)[O-])cc1)c1cccc(Cl)c1,-0.7% (inactive)
7,N.N.N.N.N.NC(=O)[O-].[Co+3].[I-],-7.75% (inactive)
8,c1ccc(CCN2CCCCC2)nc1,13.3% (inactive)
9,O=C(c1ccccc1)c1c(CC(O)c2ccccc2)n(C(=O)c2ccccc2)c2ccccc12 (stereo not drawn),-22.9% (inactive)
10,C1CN2CCOC2O1,7.45% (inactive)
11,Cc1ccc(NC(=O)CCc2ccc(N3C(N)=NC(N)=NC3(C)C)cc2Cl)cc1S(=O)(=O)F,-25.9% (inactive)
12,CN(C)[C@@H]1C(=O)C(C(N)=O)=C(O)[C@]2(O)C(=O)C3C(=O)c4c(O)ccc(Cl)c4[C@](C)(O)[C@H]3C[C@@H]12 (stereo partly drawn),3.15% (inactive)
13,S=[As](c1ccc(-c2ccccc2)cc1)(c1ccc(-c2ccccc2)cc1)c1ccc(-c2ccccc2)cc1,-13.6% (inactive)
14,CC(C)CCON=O,-13.1% (inactive)
15,CCOP(=O)(OCC)N1C(C)C1C (stereo not drawn),4.25% (inactive)
16,O=C1CN2CCC1CC2,-23.2% (inactive)
17,CCN(CC)C1CCCCC1,-0.9% (inactive)
18,O=C(O)CC(=O)O.[NH-]C1CCCCC1[NH-].[Pt+2] (stereo not drawn),21.4% (inactive)
19,CCOP(=O)(NCc1ccccc1)c1ccc(N)cc1 (stereo not drawn),-0.5% (inactive)
20,COc1cc2c(cc1O)CCN[C@H]2C,3.55% (inactive)

row,SMILES,growth inhibition
1,C[Se]c1ncnc2c1c(C#N)cn2C1OC(CO)C(O)C1O (stereo not drawn),1.45% (inactive)
2,O=C1NN2CCCN=C2c2cnccc21,27.6% (inactive)
3,ClCCN(CCCl)c1ccc(C=Nc2ccccc2)cc1,2% (inactive)
4,CCOC(=N)CC(O)C(Cl)(Cl)Cl (stereo not drawn),22% (inactive)
5,[C-]#[O+].[C-]#[O+].[C-]#[O+].[C-]#[O+].[C-]#[O+].[CH3][Sn]([Cl])[c]1ccccc1.[Mn],96% (active)
6,NC(=O)c1cc([N+](=O)[O-])c(N(CCCl)CCCl)c([N+](=O)[O-])c1,-1.55% (inactive)
7,CCC1(CCC(C)C)C(=O)NC(=O)N(c2ccccc2)C1=O (stereo not drawn),8.3% (inactive)
8,CCOC(=O)c1ccccc1C(=O)OCC,-0.05% (inactive)
9,O=C1Cc2ccccc2C(=O)N1CCN1CCOCC1,-1.5% (inactive)
10,CN(C)c1ccccc1,3.1% (inactive)
11,Oc1ccccc1C=NCCN=Cc1ccccc1O,-9.2% (inactive)
12,Cc1ncc(CNC(=O)N(CCCl)N=O)c(N)n1,-4.2% (inactive)
13,CN1C(=O)N(C)C(O)C(Cl)(Cl)C1=O (stereo not drawn),26.1% (inactive)
14,Cc1cc(C)c(CCl)cc1CCl,-7.15% (inactive)
15,CCNC(=O)N1CC2CCC(C1)N2C,-18.8% (inactive)
16,CC1CN1C1c2ccccc2CC1O (stereo not drawn),-20.3% (inactive)
17,O=[N+]([O-])c1c(Cl)cc(Cl)c([N+](=O)[O-])c1Cl,2.85% (inactive)
18,CC(C)OP(=S)(Oc1ccc(Cl)cc1Cl)OC(C)C,21.2% (inactive)
19,O=C(COc1ccc(Cl)c(Cl)c1)Nc1ccc[n+](Cc2ccc(S(=O)(=O)F)c(Cl)c2)c1,94.8% (active)

# Test: NCI Yeast Anticancer Drug Screen. Data for the mlh1 rad18 strain (AID 175)
# Details: S. cerevisiae mlh1 rad18 strain growth inhibition; at 50.0 µM; stronger effect = higher value
# Outline: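 Inhibition values reflect reduced growth of mutant yeast versus vehicle-treated controls following compound exposure; the mutations affect DNA damage repair.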
row,SMILES,growth inhibition
1,COc1ccc2c(c1O)-c1cc(O)cc3c1C(C2)N(CCCl)CC3 (stereo not drawn),48.7% (inactive)
2,N#CCO,-5.65% (inactive)
3,[Cl][Rh]([Cl])([Cl])[Cl].[NH-]CC[NH-],8.55% (inactive)
4,O=[N+]([O-])c1ccc(P(=O)(O)O)cc1,10.4% (inactive)
5,C=C1OC(OC)CC(N=[N+]=[N-])C1O (stereo not drawn),-15.6% (inactive)
6,O=C(Nc1ccc(S(=O)(=O)F)cc1)/C(=C\c1ccc([N+](=O)[O-])cc1)c1cccc(Cl)c1,11.1% (inactive)
7,N.N.N.N.N.NC(=O)[O-].[Co+3].[I-],-15.7% (inactive)
8,c1ccc(CCN2CCCCC2)nc1,-0.85% (inactive)
9,O=C(c1ccccc1)c1c(CC(O)c2ccccc2)n(C(=O)c2ccccc2)c2ccccc12 (stereo not drawn),-13.9% (inactive)
10,C1CN2CCOC2O1,-7.1% (inactive)
11,Cc1ccc(NC(=O)CCc2ccc(N3C(N)=NC(N)=NC3(C)C)cc2Cl)cc1S(=O)(=O)F,15% (inactive)
12,CN(C)[C@@H]1C(=O)C(C(N)=O)=C(O)[C@]2(O)C(=O)C3C(=O)c4c(O)ccc(Cl)c4[C@](C)(O)[C@H]3C[C@@H]12 (stereo partly drawn),-2.9% (inactive)
13,S=[As](c1ccc(-c2ccccc2)cc1)(c1ccc(-c2ccccc2)cc1)c1ccc(-c2ccccc2)cc1,-18.2% (inactive)
14,CC(C)CCON=O,-35.6% (inactive)
15,CCOP(=O)(OCC)N1C(C)C1C (stereo not drawn),-4.75% (inactive)
16,O=C1CN2CCC1CC2,10.8% (inactive)
17,CCN(CC)C1CCCCC1,11.2% (inactive)
18,O=C(O)CC(=O)O.[NH-]C1CCCCC1[NH-].[Pt+2] (stereo not drawn),13.8% (inactive)
19,CCOP(=O)(NCc1ccccc1)c1ccc(N)cc1 (stereo not drawn),7.15% (inactive)
20,COc1cc2c(cc1O)CCN[C@H]2C,-1.45% (inactive)

row,SMILES,growth inhibition
1,C[Se]c1ncnc2c1c(C#N)cn2C1OC(CO)C(O)C1O (stereo not drawn),2.65% (inactive)
2,O=C1NN2CCCN=C2c2cnccc21,-7.4% (inactive)
3,ClCCN(CCCl)c1ccc(C=Nc2ccccc2)cc1,28.6% (inactive)
4,CCOC(=N)CC(O)C(Cl)(Cl)Cl (stereo not drawn),-6.25% (inactive)
5,[C-]#[O+].[C-]#[O+].[C-]#[O+].[C-]#[O+].[C-]#[O+].[CH3][Sn]([Cl])[c]1ccccc1.[Mn],92.5% (active)
6,NC(=O)c1cc([N+](=O)[O-])c(N(CCCl)CCCl)c([N+](=O)[O-])c1,17.8% (inactive)
7,CCC1(CCC(C)C)C(=O)NC(=O)N(c2ccccc2)C1=O (stereo not drawn),-9.25% (inactive)
8,CCOC(=O)c1ccccc1C(=O)OCC,10.9% (inactive)
9,O=C1Cc2ccccc2C(=O)N1CCN1CCOCC1,1.55% (inactive)
10,CN(C)c1ccccc1,2.65% (inactive)
11,Oc1ccccc1C=NCCN=Cc1ccccc1O,31.8% (inactive)
12,Cc1ncc(CNC(=O)N(CCCl)N=O)c(N)n1,32.1% (inactive)
13,CN1C(=O)N(C)C(O)C(Cl)(Cl)C1=O (stereo not drawn),11.6% (inactive)
14,Cc1cc(C)c(CCl)cc1CCl,27.8% (inactive)
15,CCNC(=O)N1CC2CCC(C1)N2C,8.45% (inactive)
16,CC1CN1C1c2ccccc2CC1O (stereo not drawn),-8.95% (inactive)
17,O=[N+]([O-])c1c(Cl)cc(Cl)c([N+](=O)[O-])c1Cl,32.1% (inactive)
18,CC(C)OP(=S)(Oc1ccc(Cl)cc1Cl)OC(C)C,8% (inactive)
19,O=C(COc1ccc(Cl)c(Cl)c1)Nc1ccc[n+](Cc2ccc(S(=O)(=O)F)c(Cl)c2)c1,99.5% (active)

# From PubChem BioAssay (NCI)
